Assay outcomes from PubChem BioAssay.
D1 PAM = enhances dopamine response at the human D1 receptor | potentiation, % at 10 µM | P21728 | actives 0.036% (n = 360,000) | HEK293 TREx D1 cells, calcium flux, dopamine EC20 potentiation; in the data active = potentiation above about 30%
D1 agonist = agonists of human D1 dopamine receptor; P21728; HEK293 T-REx D1 cells, calcium flux, agonist mode; activation, % at 2 µM; actives 1% (n = 360,000); AID 504660
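Tetracycline-induced HEK293 TREx D1 cells, force-coupled to calcium signalling, were dye-loaded with a no-wash calcium kit. Compound was pin-added after a 10 s baseline. Fluorescence was read kinetically at 1 cycle/s for 180 s, with calcium rises flagged as agonism.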
TRHR ag = TRH receptor (human) agonism; actives 0.18% (n = 360,000); P34981; AID 493084; activation, % at 2 µM; TRHR cells, calcium flux fluo-8, FDSS agonist mode
Target sequence (P34981 whole entry, looked up): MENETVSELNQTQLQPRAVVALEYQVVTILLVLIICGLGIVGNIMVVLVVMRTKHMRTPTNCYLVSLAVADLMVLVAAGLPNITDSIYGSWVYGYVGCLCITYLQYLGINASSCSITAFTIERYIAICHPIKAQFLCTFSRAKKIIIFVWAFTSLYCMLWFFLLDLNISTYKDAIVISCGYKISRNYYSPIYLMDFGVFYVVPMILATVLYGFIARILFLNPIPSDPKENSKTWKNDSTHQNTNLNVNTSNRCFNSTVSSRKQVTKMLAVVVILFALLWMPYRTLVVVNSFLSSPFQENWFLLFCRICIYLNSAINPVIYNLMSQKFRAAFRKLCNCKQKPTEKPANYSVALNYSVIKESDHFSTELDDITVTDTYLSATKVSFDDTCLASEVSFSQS
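TRHR-expressing cells loaded with fluo-8 calcium dye; 23 nL library compound pin-transferred, kinetic FDSS fluorescence (Ex 480/Em 530) recorded about 180 s for agonist-induced calcium release, before a 10 nM TRH EC20 addition for potentiator mode.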
TRHR PAM = allosteric enhancers of human TRH receptor | AID 493056 | enhancement, % at 2 µM | actives 0.66% (n = 360,000) | TRHR cells, fluo-8 calcium fluorescence, EC20 TRH enhancement | P34981; in the data active = enhancement above about 30%
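Enhancer read-out: after compound pinning and an initial kinetic agonist-mode read, an EC20 of TRH (10 nM final) was injected and fluo-8 calcium signal (Ex 480/Em 530) followed at 1 s/cycle for 100 cycles in TRHR-expressing cells.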
GRP78 ERSR act = ER stress response induction in glioma; U87-MG GRP78 promoter luciferase reporter, 16 h; Potency, µM, most hits filed as activators; actives 0.02% (n = 420,000); AID 602332; active = well fitted activation curve with a large enough effect; also: series mostly up to about 76 µM; nearly all actives have a fitted effect of over 35% in size
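Stably transfected U87-MG human glioma cells carrying a GRP78-based luminescent sensor were seeded at 1000 cells/well, pin-dosed with compounds and incubated 16 h. Luciferase reagent was then added, and end-point luminescence was read after 10 min at room temperature.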
D1 antagonist = human D1 dopamine receptor antagonism. P21728. HEK293 TREx D1 cells, calcium flux, dopamine EC80; hits give low values. activity change, negative = inhibition, % at 10 µM. actives 3.2% (n = 360,000); in the data active = activity change below about -30%
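Compound effects on dopamine-evoked calcium signalling were measured in tetracycline-induced HEK293 Trex D1 cells. Dopamine at EC80 followed a 180 s compound pre-read, and fluorescence was tracked kinetically for 180 s more.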
Of the large screens only hits and unclear results are named; the others gave an inactive call; ! = a repeat was not active. In the library only some 4% were active in any assay of this set; here they are far more common. Rule as the data show it, unless noted: active = activation above about 30%; inactive = the rest.

CCOC(=O)C(Cc1ccccc1)NC(=O)CCc1nnc2ccc(N3CCCCC3)nn12 (configuration not stated)	GRP78 ERSR act inconclusive, D1 antagonist -33
COc1cc(C(C)=O)ccc1Oc1cnccn1	none
COc1ccc(OCC(=O)OCC(=O)N2C(C)CCCC2C)cc1 (configuration not stated)	D1 antagonist -36.2 (no result: D1 PAM)
O=C(COc1cccc(Br)c1)N/N=C/C(=O)c1ccccc1	none
S=C(Nc1cc(Cl)cc(Cl)c1)NC1CCN(Cc2ccccc2)CC1	none
Cc1ccc(NC(=O)CN(C)C(=O)c2ccccc2OCc2c(C)noc2C)cc1	none
CCOCCCn1c(=N)c(C(=O)NCc2cccnc2)cc2c(=O)n3cc(C)ccc3nc21	D1 agonist 34.0
O=C(CCCCCCN1C(=O)c2ccccc2C1=O)N1CCC(c2ccccc2)C1 (configuration not stated)	D1 antagonist -44
CCCCCCc1cc2cc(-c3nnc(-c4ccccc4O)o3)c(=O)oc2cc1O	D1 agonist 356.3, TRHR ag 147.4, TRHR PAM 51.3
C#CCOCCOCCOCCNc1nc(N2CCN(C(=O)[C@H]([C@@H](C)CC)n3cc([C@@H](N)CC(C)C)nn3)CC2)nc(N2CCN(C(=O)[C@H](CCCCN)n3cc([C@@H](N)C(C)CC)nn3)CC2)n1 (some centres not stated)	none
COc1cc2c(cc1OC)CN(C(=O)CSc1ccc(F)cc1)CC2	D1 antagonist -87
O=C(NCCCN1CCCC1=O)c1ccc(OC(F)(F)F)cc1	none
Cc1ccc(S(=O)(=O)N2CCOCC2)cc1C(=O)NC1CCN(Cc2ccccc2)CC1	none (no result: D1 PAM, D1 agonist, TRHR ag, TRHR PAM, D1 antagonist)
COc1ccc(C(=O)Nc2nnc(SCC(=O)NCC3CCCO3)s2)cc1OC (configuration not stated)	D1 antagonist -30
Cc1ccc(Cl)cc1N1CCN(C(=O)c2cc3c(=O)n(C)c4ccccc4c3n2C)CC1	D1 antagonist -36 (no result: D1 PAM)
CCN(CC)C(=O)c1ccc(-c2nnc(Nc3ccc(C(=O)N(C)C)cc3)c3ccccc23)cc1	D1 antagonist -92
CC(C)CCC(CCNCc1ccccn1)c1ccc2c(c1)OCO2 (configuration not stated)	D1 agonist 30.3
O=C1c2ccccc2NC(c2ccccc2)N1Cc1ccccc1 (configuration not stated)	none (no result: D1 PAM, D1 agonist, TRHR ag, TRHR PAM, D1 antagonist)
COc1ccc(C(=O)C2C3C4COC(O4)C(=O)C3C3C=Cc4ccccc4N32)c(OC)c1 (configuration not stated)	none (no result: D1 PAM, D1 agonist, TRHR ag, TRHR PAM, D1 antagonist)
C=CCn1c(O)c(N=Nc2ccccc2)c2ccccc21	none
Cn1c(=O)[nH]c(=O)c2c1nc([N+](=O)[O-])n2Cc1ccccc1	none
CCN(CC(=O)Nc1ccccc1C(F)(F)F)C(=O)CCS(=O)(=O)c1ccc(Cl)cc1	D1 antagonist -30
Cc1noc(C)c1COc1ccccc1C(=O)N(C)CC(=O)Nc1ccc(F)cc1	D1 PAM 34.0
CN(C)c1ccc(/C=C2\SC(=O)N(CC(O)Cn3c4ccccc4c4ccccc43)C2=O)cc1 (configuration not stated)	D1 agonist 46
CN1CCN(c2ccc(NC(=O)CSc3nnnn3-c3ccccc3Cl)cc2)CC1	D1 antagonist -83
CC(=O)c1csc(-c2ccccc2)n1	D1 antagonist -54.6
CSc1cccc(NC(=O)C2CCN(S(=O)(=O)c3ccc4[nH]c5c(c4c3)CCCCC5)CC2)c1	none
COc1ccccc1C(CCNCc1ccccc1)c1ccc(OC(C)C)cc1 (configuration not stated)	none
Brc1ccc(-c2csc(/N=C/N3CCCC3)n2)cc1	none
